HCV inh = HCV inhibition. Huh7.5.1 HCVcc-Cre infection, luciferase reporter, 44 h. Potency, µM (series often up to 41.8 µM), without a hit: top-dose activity change, negative = inhibition, most hits filed as inhibitors. hit rate 3.4% among 340,000; note: % is set by controls: 0 for no effect and ±100 for the full control effect
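Cells (1,000/well) were plated 4 h before compound, then infected with HCVcc-Cre virus (~0.5 moi). After 44 h further culture, infection was read as luciferase luminescence following a 15 min substrate incubation at room temperature.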
Pf growth 96h = inhibits malaria parasite growth, 96 h; hit rate 6.9% among 320,000; Potency, µM (series often up to 28.7 µM), inactives show at the highest dose activity change, negative = inhibition, hits mostly inhibitors; AID 504834; P. falciparum luciferase reporter growth, 96 h; note: % is set by controls: 0 for no effect and ±100 for the full control effect
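Parasite growth measured via integrated firefly luciferase reporter in P. falciparum. Infected erythrocytes at 2% hematocrit, 0.05% parasitemia final were treated 96 hours at 37 C under 5% CO2, and luminescence was read.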
SARS PLP yeast = inhibitors of SARS-CoV papain-like protease in yeast; S. cerevisiae expressing SARS-CoV PLpro, growth rescue; Potency, µM (series often up to 32.9 µM), for inactives: top-dose activity, positive = growth rescue, most hits filed as activators; hit rate 0.19% among 330,000; calls by dose curve; note: 0% is about no effect; nearly all actives have a fitted effect of over 55% in size
AMA1-RON2 inh = inhibitors of Plasmodium falciparum AMA1-RON2 interaction; AlphaScreen AMA1-biotinylated RON2 peptide binding; Potency, µM (doses to about 58.2 µM), for inactives: at the top dose activity change, negative = inhibition, actives largely listed as inhibitors; hit rate 0.2% among 360,000; AID 720542;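 note: 0% = vehicle wells and -100% = peptide control; nearly all actives have a fitted effect of over 45% in size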
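AMA1 (3D7) with his tag at 25 nM final met compounds first, then biotinylated RON2 peptide at 25 nM; detection used donor plus acceptor beads, 10 µg/mL apiece, read by AlphaScreen after 30 min at room temperature.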
NS1 inh = inhibitors of influenza NS1 protein function. Potency, µM (titrated, usually from 46.1 µM), without a hit: at the top dose activity, positive = more growth. hit rate 0.4% among 270,000. AID 2326; calls by dose curve; note: actives are rising curves; nearly all actives have a fitted effect of over 50% in size
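Growth recovery, yeast-based: influenza A NS1 expressed in S. cerevisiae causes slow growth, and suppressors are detected by OD600. The parent strain without NS1 is used as positive control.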
Pf growth 48h = P. falciparum growth inhibition at 48 hours (one generation); AID 504832; hit rate 5.9% among 310,000; P. falciparum luciferase growth in erythrocytes, 48 h; Potency, µM (doses to about 28.7 µM), for the others: at the top dose activity change, negative = inhibition, hits mostly inhibitors; note: % is set by controls: 0 for no effect and ±100 for the full control effect
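Cell-based growth assay: transgenic P. falciparum expressing firefly luciferase, cultured in red cells within RPMI 1640 containing 0.5% w/v Albumax, 24 mM bicarbonate and gentamycin. A drop in luciferase activity indicates inhibition.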
The depositor's hits bear a star; ? = inconclusive; . = not tested or not shown; [ ] = another dose, or the depositor's remark. Shown are actives, neighbours in structure and some others; about 12% of the full set was active somewhere. Unless noted, calls come from the whole dose curve; as a rule, active = well fitted curve in the direction sought with a large enough effect; inconclusive = small, poorly fitted or top-dose-only effect, or another doubt; inactive = no such curve, though single readings can be large; an effect the other way counts as inactive or inconclusive. Potency is the fitted concentration of half-maximal effect.

SMILES	HCV inh	Pf growth 96h	SARS PLP yeast	AMA1-RON2 inh	NS1 inh	Pf growth 48h
O=C1c2ccccc2CCCC12N=NCC2c1cccc2ccccc12 (centres undefined)	2.8µM*	1.9µM*	-30%	-22%	-68%	2.6µM*
CNC(=O)/C(C#N)=C/c1cc(C)n(-c2ccc(N3CCOCC3)cc2)c1C	-4%	16%	1%	-11%	8%	72%
COc1ccccc1Cn1c(=S)[nH]c2cc(C(=O)N3CCCC(C)C3)ccc2c1=O (centres undefined)	.	.	.	128%	.	.
Cc1ccc2nc3c(cc2c1)c(NC(=O)C(C)(C)C)nn3CC(C)C	?	1µM*	-1%	65%	-5%	13µM*
COc1ccccc1-c1nnc(NC(=O)c2ccc(S(=O)(=O)N(C)Cc3ccccc3)cc2)o1	?	10µM*	16%	-8%	-40%	-14%
Cc1ccc(C)c2[nH]c(=O)c(C(c3nnnn3C(C)(C)C)N3CC=C(c4ccc(F)cc4)CC3)cc12 (centres undefined)	?	?	-1%	-6%	16%	2.1µM*
COc1ccc(S(=O)(=O)N2CCN(C(=O)c3cc(C4CC4)nn3-c3ccccc3)CC2)cc1OC	?	.	-3%	-26%	.	.
Nc1nnnn1/N=C/c1ccc(O)cc1	15%	2.1µM*	9%	-10%	-4%	.
COC(=O)c1ccc(C2C(C(=O)c3cc4ccccc4o3)=C(O)C(=O)N2c2cc(C)on2)cc1 (centres undefined)	20%	7.4µM*	0%	-12%	16%	9.3µM*
Cc1ccc(N(CC(=O)NC2CCCCC2C)S(=O)(=O)c2c(C)noc2C)cc1 (centres undefined)	17%	9.3µM*	3%	14%	16%	?
c1cc(CNC23CC4CC(CC(C4)C2)C3)ccn1	22%	1.9µM*	2%	19%	-1%	12%
CS(=O)(=O)N1CCN(c2ccccc2NC(=O)c2ccc(-c3ccc(Cl)cc3Cl)o2)CC1	-5%	.	-4%	-4%	?	12µM*
Cc1ccc(-n2nc3ccc(N)cc3n2)c(C)c1	-4%	1.7µM*	1%	-15%	?	98%
O=C1Nc2ccccc2O/C1=C\c1c(F)cccc1Cl	10µM*	-59%	-2%	0%	0%	?
O=C(COC(=O)COc1ccc(Br)cc1)NC1CCS(=O)(=O)C1 (centres undefined)	.	.	.	-9%	.	.
O=C(Nc1nnc(-c2ccc(F)cc2)o1)C1CCCN1S(=O)(=O)c1cccs1 (centres undefined)	6%	13%	-1%	96%	.	-16%
O=C(CNC(=O)c1cccc(F)c1)OCCOc1cccc(Cl)c1	9%	26%	5%	2%	.	-12%
CC(=O)Nc1ccc(N2CCN(Cc3ccccc3F)CC2)cc1	32%	.	5%	0%	3%	-18%
COc1ccc(C(=O)CN2C(=O)c3ccccc3S2(=O)=O)cc1Br	0%	?	9%	5%	?	-20%
CCOC(=O)N1CCC(NC(=O)C2CCCN(Cc3nc(-c4cccc(Cl)c4)oc3C)C2)CC1 (centres undefined)	5.6µM*	?	-5%	3%	1%	.
Fc1ccc(-c2nc(-c3cccs3)[nH]c2-c2ccc(F)cc2)cc1	?	?	-92%	-17%	-2%	?
CCOc1ccc(S(=O)(=O)N2CCOCC2)cc1NC(=O)CSCc1ccc(C)cc1	?	?	11%	-4%	.	9.3µM*
N=C(N)C(N=Nc1ccccc1)C(=N)N (centres undefined)	.	.	.	.	-4%	.
Cc1cccc(N2CC(O)(c3cccs3)[N+]3=C2CCCC3)c1 (centres undefined)	-3%	-72%	-1%	4%	.	1%
CCC(=O)Nc1c2c(nn1-c1ccc(OC)cc1)CS(=O)C2 (centres undefined)	7%	?	-2%	0%	3%	.
SMILES	HCV inh	Pf growth 96h	SARS PLP yeast	AMA1-RON2 inh	NS1 inh	Pf growth 48h
O=C(O)c1cc2c(s1)-c1ccccc1OC2	17%	34%	2%	-3%	-192%	-1%
Cc1ccc(NS(=O)(=O)c2ccc3c(c2)NC(=O)CCS3)c(C)c1	-12%	10µM*	17%	-6%	-3%	2.6µM*
Cc1ccc(-c2cc(C(=O)NCCCN3CCOCC3)c3ccccc3n2)cc1C	?	?	-1%	-2%	3%	-96%
Cc1cc(NC(=O)COc2coc(CN3CCN(c4ccccc4)CC3)cc2=O)no1	23%	?	-1%	-7%	.	?
C=CCn1c(C)nc2c(cnn2-c2ccccc2)c1=O	-2%	-23%	?	5%	-4%	0%
OCCCCNCc1ccc(OCc2ccc(Cl)cc2Cl)cc1	6.3µM*	15µM*	-12%	0%	-61%	13µM*
O=S(=O)(c1ccc(Cl)c(NC(=S)Nc2ccccc2N2CCOCC2)c1)N1CCOCC1	3%	-27%	-14%	20%	8%	8%
O=C(CSc1nc2ccccc2c(=O)[nH]1)Nc1cccc([N+](=O)[O-])c1	-19%	1.2µM*	-4%	2%	9%	-21%
Cc1ccc(S(=O)(=O)N2CCN(C(=O)N3CCOCC3)C2C(C)C)cc1 (centres undefined)	17%	12µM*	-1%	16%	-3%	-18%
COc1ccc(OC)c(CCNC(=O)CN2C(=O)COc3ccc(S(=O)(=O)N4CCOCC4)cc32)c1	-5%	-19%	-1%	6%	-4%	14%
O=C1NC(=O)C2(CCCCC2C2CCCCC2)N1 (centres undefined)	15%	.	.	0%	.	.
Cc1cccc(C(C)C)c1-n1nnnc1-c1ccccc1	19%	-7%[5.75 µM]	-12%	12%	-97%	10µM*
COc1ccccc1CNCC(O)(c1ccc(Cl)cc1)c1ccc(Cl)cc1	?	1.7µM*	1%	43%	-19%	1.7µM*
CN1C[C@H](CO)C[C@@H]2c3cccc4[nH]cc(c34)C[C@H]21	14%	6%	3%	2%	1%	-2%
CC12CCC(C/C1=N\N=C1\NC(=O)/C(=C\c3cccc(Br)c3)S1)C2(C)C (centres undefined)	-28%	13µM*	-17%	11%	0%	?
O=[N+]([O-])c1ccc(/C=N/NC(=S)Nc2ccc(Cl)cc2Cl)s1	?	3.3µM*	-7%	54%	-153%	13µM*
CN1CCN(c2ccccc2NC(=O)c2cc3ccccc3o2)CC1	-16%	4.7µM*	-2%	-1%	-32%	?
CCOc1cccc(N(C(=O)C2COc3ccccc3O2)C(C(=O)NC2CCCCC2)c2ccc(O)cc2)c1 (centres undefined)	15%	57%	11%	-18%	7%	13µM*
CCC(C)[C@H]1CN=C(N)N1CCCc1cc(OC)c(OC)c(OC)c1 (some centres undefined)	9%	13µM*	-2%	-3%	-1%	10µM*

High-throughput results: PubChem BioAssay, National Center for Advancing Translational Sciences (NCATS)
